Sampled rows, rich in hits. Any-hit rate of the full collection: about 6.3%.
ATXN viability = viability counter-screen for ATXN expression inhibitors; S2 cells (HEK-293 line with an ATXN2-luciferase reporter) viability, CellTiter-Fluor protease fluorescence, 24 h; Potency, µM (highest dose often 56.7 µM), most hits filed as cytotoxic; AID 651635; 0.49% of 400,000 active; note: nearly all actives have a fitted effect of over 40% in size
RORgamma inh = inhibitors of mouse ROR gamma transcriptional activity; P51450; Drosophila S2 Gal4-RORgamma UAS-luciferase reporter, 20 h; Potency, µM (series often up to 53.6 µM), without a hit: at the top dose activity change, negative = inhibition, actives largely listed as inhibitors; 5.4% of 310,000 active; AID 2551; note: % is set by controls: 0 for no effect and ±100 for the full control effect; nearly all actives have a fitted effect of over 60% in size
Target sequence (P51450 whole entry, looked up, the tested form may be a part): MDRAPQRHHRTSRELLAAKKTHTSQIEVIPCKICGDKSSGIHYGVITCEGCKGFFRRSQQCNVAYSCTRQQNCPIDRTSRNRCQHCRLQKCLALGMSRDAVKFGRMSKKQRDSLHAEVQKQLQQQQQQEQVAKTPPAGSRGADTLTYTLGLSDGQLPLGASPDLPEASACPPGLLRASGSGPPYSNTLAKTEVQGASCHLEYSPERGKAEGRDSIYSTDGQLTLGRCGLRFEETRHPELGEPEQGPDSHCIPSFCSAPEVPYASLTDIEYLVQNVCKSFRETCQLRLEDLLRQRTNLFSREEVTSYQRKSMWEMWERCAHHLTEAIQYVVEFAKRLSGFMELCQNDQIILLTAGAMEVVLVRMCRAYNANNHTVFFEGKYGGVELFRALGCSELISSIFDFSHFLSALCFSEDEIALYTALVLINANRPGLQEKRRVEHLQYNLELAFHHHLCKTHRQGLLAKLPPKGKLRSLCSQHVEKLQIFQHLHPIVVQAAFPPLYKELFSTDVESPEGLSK
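Drosophila Schneider cells stably carrying a metallothionein-driven Gal4 DBD–ROR gamma fusion and a UAS-Photinus luciferase reporter were exposed to compound for 1 hr, then induced with copper sulfate (700 uM final) for 20 hr at ambient temperature before luminescence reading.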
HepG2 tox = counter-screen for TGF-b inhibitors: cytotoxicity in HepG2 cells; HepG2 CAGA-GFP viability, ATP luminescence, 18 h; Potency, µM (highest dose often 46.1 µM), for the others: at the top dose activity change, negative = cytotoxicity, actives largely listed as cytotoxic; 0.76% of 410,000 active
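HepG2 CAGA-GFP cells (1000/well, DMEM with 1% FBS) received compound, then TGF-beta at 500 pg/mL final, and were incubated 18 hours at 37 degrees C. Viability was read by CellTiter-Glo luminescence. Media-only wells were set as complete cell-killing and DMSO as no toxicity.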
Gal4-VP16 FLuc = counter-screen for ROR gamma inhibitors: Gal4-VP16 reporter; Drosophila S2 Gal4-VP16 UAS-luciferase, luminescence, 20 h; Potency, µM (doses to about 53.6 µM), inactives show at the highest dose activity, negative = inhibition, actives largely listed as inhibitors; 3.5% of 310,000 active; AID 2546;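 note: Gal4-VP16 expression switched on by copper sulfate through the metallothionein promoter; % is set by controls: 0 for no effect and ±100 for the full control effect; nearly all actives have a fitted effect of over 50% in size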
ATXN2 expr inh = inhibitors of ATXN2 expression; 0.72% of 360,000 active; HEK-293 ATXN2-luciferase reporter, luminescence, 24 h; AID 1745845; Potency, µM (series often up to 57 µM), for inactives: at the top dose activity change, negative = inhibition, usual class: inhibitors; note: % is set by controls: 0 for no effect and ±100 for the full control effect; nearly all actives have a fitted effect of over 55% in size
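ATXN2-luciferase reporter cells (luciferase flanked by upstream and downstream ATXN2 gene portions) were treated 24 h at 37 °C with compounds at up to 57 uM. SteadyGlo luminescence gave expression; GF-AFC fluorescence gave viability.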
TGFb inhibitor = blocks TGF-b signaling; 1.2% of 410,000 active; AID 588855; Potency, µM (top dose mostly 46.1 µM), inactives show top-dose activity, negative = inhibition, most hits filed as inhibitors; HepG2 CAGA-GFP TGF-b/SMAD3 reporter, GFP fluorescence, 18 h; TGF-beta stimulated, 500 pg/mL final; note: % is set by controls: 0 for no effect and ±100 for the full control effect; nearly all actives have a fitted effect of over 65% in size
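TGF-beta reporter screen: HEPG2 CAGA-GFP, 1% FBS, 500 pg/mL TGF-beta final, 18 h; per-cell GFP summed per well; curves fitted and categorized by class.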
* marks the source's active call; other numbers are inactive results. Calls come from the whole dose curve; as a rule, active = well fitted curve in the direction sought with a large enough effect; inconclusive = small, poorly fitted or top-dose-only effect, or another doubt; inactive = no such curve, though single readings can be large; an effect the other way counts as inactive or inconclusive. Potency is the fitted concentration of half-maximal effect.

`S=C(Nc1ccc(Cl)cc1)N1CCN(Cc2ccccc2)CC1` gave ATXN viability inactive, RORgamma inh 11µM*, HepG2 tox 2%, Gal4-VP16 FLuc -28%, ATXN2 expr inh -25% and TGFb inhibitor -17%.
Cc1ccc(-c2nnc(Nc3ccc(Cl)c(Cl)c3)c3ccccc23)cc1S(=O)(=O)NCCO was read as ATXN viability inconclusive, HepG2 tox -29%, ATXN2 expr inh inconclusive and TGFb inhibitor 11µM*.
For CC1(C)C2CC=C(/C=N/NC(=S)NCCc3ccccc3)C1C2 (centres undefined) the results were RORgamma inh 2µM*, HepG2 tox 12%, Gal4-VP16 FLuc 7.1µM*, ATXN2 expr inh -11% and TGFb inhibitor inconclusive.
N#Cc1c(N)[nH]c(=S)c(C#N)c1-c1ccccc1 was read as ATXN viability inactive, RORgamma inh 10µM*, HepG2 tox 11%, Gal4-VP16 FLuc inconclusive, ATXN2 expr inh -4% and TGFb inhibitor -1%.
`COc1ccc(C(C)(C)C)cc1NC(=O)CCc1c(C)noc1C` gave ATXN viability inactive, HepG2 tox 1%, ATXN2 expr inh 1% and TGFb inhibitor -5%.
`COc1ccc2nc(NC(=O)c3ccoc3C)sc2c1` gave ATXN viability inconclusive, RORgamma inh inconclusive, HepG2 tox 7.9µM*, Gal4-VP16 FLuc inconclusive, ATXN2 expr inh inconclusive and TGFb inhibitor inconclusive.
`Cc1cccc2nc(CNC(=O)CN3Cc4cc(Cl)ccc4OC(C)C3)cn12` (centres undefined) gave ATXN viability inactive.
Screening Cc1ccc(-n2c(=O)c3oc4ccccc4c3n(CC(=O)Nc3ccccc3)c2=O)cc1C returned HepG2 tox -21% and TGFb inhibitor -28%.
Screening Cc1ccc(C(=O)N(CCCN)[C@@H](c2nc3cc(Cl)ccc3c(=O)n2Cc2ccccc2)C(C)C)cc1 returned ATXN2 expr inh -48%.
For Cc1noc(C)c1C(=O)N1CCC2(CC1)CN(c1cccc(-c3ccccc3)c1)C2 the results were RORgamma inh 29% and Gal4-VP16 FLuc -14%.
For COCCCNC(=O)C1CCN(C(=O)c2cc3sccc3n2Cc2ccc(F)cc2)CC1 the results were ATXN viability inactive, RORgamma inh 20%, HepG2 tox -19%, Gal4-VP16 FLuc -4%, ATXN2 expr inh 6% and TGFb inhibitor 1%.
`Cc1cc(C)c(NC(=O)C(=O)NCCc2csc(-c3ccc(F)cc3)n2)c(C)c1` gave ATXN viability inactive, HepG2 tox -12%, ATXN2 expr inh -31% and TGFb inhibitor -50%.
For Oc1cc(O)cc(C=Cc2ccc(O)c(O)c2)c1 the results were ATXN2 expr inh 37%.
CCOc1cc(CNCCO)cc(Br)c1OCc1cccs1 was read as ATXN viability inconclusive, RORgamma inh inconclusive, HepG2 tox -73%, Gal4-VP16 FLuc -29%, ATXN2 expr inh inconclusive and TGFb inhibitor inconclusive.
`C/C(Cn1cnc([N+](=O)[O-])n1)=N\NC(=O)c1ccccc1F` gave ATXN viability inactive, HepG2 tox 1%, ATXN2 expr inh 12% and TGFb inhibitor -1%.
Screening COC(=O)C[C@H]1C[C@H]2c3cc(NC(=O)Cc4ccncc4)ccc3O[C@H]2[C@@H](CO)O1 returned ATXN viability inactive, HepG2 tox 5%, ATXN2 expr inh 7% and TGFb inhibitor 1%.
COc1ccccc1N1CCN(Cc2cc(=O)oc3cc(C)cc(C)c23)CC1 was read as ATXN viability inactive, HepG2 tox 4%, ATXN2 expr inh 13% and TGFb inhibitor -19%.

Assay outcomes deposited in PubChem BioAssay by National Center for Advancing Translational Sciences (NCATS).
